The text below walks through data of PubChem BioAssay (NCI).

Compounds without any hit were thinned out: in the full panel of roughly 83,000, 20% have a hit.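 Values shown are percent growth following 48 h exposure of cells in 96-well plates to a single concentration of compound; below 10 was considered active.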 Values without a mark were called inactive. Calls of active or inactive are those of the source.

Holding throughout (assay): NCI-60 one-dose screen, 48 h (100 = growth as untreated, 0 = no growth, -100 = all killed)
In one test the test system is SK-MEL-2 melanoma. As to conditions: 10 µM.
A further test concerns SN12C renal. As to conditions: 10 µM.
The test system of a further test is TK-10 renal. As to conditions: 10 µM unless noted.
The next test deals with ACHN renal. Conditions: 10 µM.
In the next test the test system is CAKI-1 renal. As to conditions: 10 µM.
A further test concerns A498 renal. Conditions: 10 µM.
A further test deals with CCRF-CEM leukemia. As to conditions: 10 µM.
A further test concerns MOLT-4 leukemia. As to conditions: 10 µM.
The test system of the next test is SR leukemia. As to conditions: 10 µM.
The next test has as its system OVCAR-8 ovarian. Conditions: 10 µM.
The next test has as its system OVCAR-5 ovarian. As to conditions: 10 µM.
A further test relates to OVCAR-4 ovarian. Conditions: 10 µM.
The subject of the next test is SK-OV-3 ovarian. Conditions: 10 µM.
A further test has as its system IGROV1 ovarian. As to conditions: 10 µM.
Another test deals with OVCAR-3 ovarian. As to conditions: 10 µM.
A further test deals with HS 578T breast. Conditions: 10 µM.
The subject of the next test is NCI/ADR-RES ovarian. As to conditions: 10 µM.
The subject of a further test is UO-31 renal. As to conditions: 10 µM.
For a further test, the system named is RPMI-8226 leukemia. Conditions: 10 µM.
The subject of the next test is EKVX NSCLC. As to conditions: 10 µM.

In the case of `CCCCCCCCO`, the growth in the test on SK-MEL-2 melanoma was 117%; in the test with SN12C renal, 97.5%; in the test on TK-10 renal it was 110%; in the test with ACHN renal it was 105%; with CAKI-1 renal, 103%; with A498 renal it was 108%. For the same compound, the growth with CCRF-CEM leukemia was 108%; with MOLT-4 leukemia, 97.4%; with SR leukemia, 102%; in the test with OVCAR-8 ovarian it was 100%; in the test with OVCAR-5 ovarian, 101%; in the test with OVCAR-4 ovarian, 80.1%. The growth in the test on SK-OV-3 ovarian is 111%; in the test on IGROV1 ovarian, 114%; with OVCAR-3 ovarian, 107%; with HS 578T breast it was 111%; in the test on NCI/ADR-RES ovarian, 102%.

Regarding `COc1ccc(C(=O)C(Br)C(Br)C(=O)O)cc1` (configuration not stated), the growth with SK-MEL-2 melanoma was 94%; in the test with SN12C renal, 98.6%; in the test on UO-31 renal, 102%; in the test on ACHN renal it was 101%; in the test with CAKI-1 renal, 112%; in the test on A498 renal it was 101%. In addition, the growth is 105% with MOLT-4 leukemia; 110% in the test with RPMI-8226 leukemia; 105% in the test on OVCAR-8 ovarian; 101% in the test on OVCAR-5 ovarian; 118% with OVCAR-4 ovarian; 104% in the test with SK-OV-3 ovarian. Besides, the growth with IGROV1 ovarian is 110%; with OVCAR-3 ovarian it was 116%; with HS 578T breast it was 99.6%; in the test on NCI/ADR-RES ovarian, 92.1%.

On to `C[C@@H](c1ccccc1)[C@@H](C(=O)O)c1ccccc1`, for which the growth in the test with SK-MEL-2 melanoma is 99.5%; with SN12C renal it was 98.1%; in the test on UO-31 renal it was 91.2%; with ACHN renal, 96.4%; with CAKI-1 renal, 99.1%; with A498 renal, 96.7%. Also, the growth in the test on CCRF-CEM leukemia is 98.9%; with MOLT-4 leukemia, 102%; in the test on SR leukemia, 105%; in the test with RPMI-8226 leukemia, 99.7%; in the test with OVCAR-8 ovarian, 98.2%; in the test with OVCAR-5 ovarian, 105%. For the same compound, the growth in the test on OVCAR-4 ovarian was 94.7%; in the test on SK-OV-3 ovarian, 100%; in the test on IGROV1 ovarian, 111%; with OVCAR-3 ovarian, 104%; in the test with HS 578T breast, 110%; in the test with NCI/ADR-RES ovarian, 105%.

Consider `CCC/C=C(\C)C(C)(C#N)C(=O)OCC` (configuration not stated), for which the growth was 105% with SK-MEL-2 melanoma; 100% in the test on UO-31 renal; 108% with TK-10 renal; 106% in the test on ACHN renal; 92.3% in the test with CAKI-1 renal; 98.9% in the test on A498 renal. The growth in the test with CCRF-CEM leukemia was 90.4%; in the test on MOLT-4 leukemia, 104%; with SR leukemia, 100%; in the test on RPMI-8226 leukemia, 95.1%; in the test with OVCAR-8 ovarian it was 101%; with OVCAR-5 ovarian, 110%. Also, the growth in the test with OVCAR-4 ovarian is 107%; in the test with SK-OV-3 ovarian, 111%; in the test with IGROV1 ovarian it was 107%; in the test with OVCAR-3 ovarian, 124%; with NCI/ADR-RES ovarian, 110%.

In the case of `N=c1c(C(=O)OCc2ccccc2)ncc(CCl)n1O`, the growth was 101% in the test on EKVX NSCLC; 88.6% with SN12C renal; 83.5% in the test with UO-31 renal; 106% in the test with TK-10 renal; 94.6% in the test with ACHN renal; 92.2% in the test on CAKI-1 renal. For the same compound, the growth in the test with A498 renal was 103%; in the test with CCRF-CEM leukemia, 94%; in the test with MOLT-4 leukemia, 97.8%; in the test with SR leukemia, 82.6%; with RPMI-8226 leukemia, 76.8%; with OVCAR-8 ovarian, 101%. In addition, the growth in the test with OVCAR-5 ovarian was 103%; with OVCAR-4 ovarian, 91.3%; in the test with SK-OV-3 ovarian it was 107%; in the test with IGROV1 ovarian, 95%; in the test on OVCAR-3 ovarian, 99.1%; in the test on HS 578T breast it was 114%. Also, in the test with NCI/ADR-RES ovarian, the growth is 105%.

For `C/C(=N\NC(=O)c1ccccc1N)c1ccccc1O`, the growth in the test with SK-MEL-2 melanoma was 71.2%; in the test on SN12C renal, 41.1%; in the test on TK-10 renal, 27.6%; in the test with ACHN renal, 32.3%; in the test on CAKI-1 renal, 3.89% (active); in the test with A498 renal, 89%. Further, the growth with MOLT-4 leukemia was 19.3%; in the test with SR leukemia, 35.3%; with RPMI-8226 leukemia, 52.1%; in the test on OVCAR-8 ovarian, 18.2%; in the test with OVCAR-5 ovarian, 52.2%; in the test with OVCAR-4 ovarian, 6.68% (active). The growth with SK-OV-3 ovarian was 58.3%; in the test on IGROV1 ovarian it was 36.3%; in the test with OVCAR-3 ovarian it was 12.4%; in the test on HS 578T breast it was 97.8%; in the test on NCI/ADR-RES ovarian, 26.7%.

Turning to `CC1=CC(C)(C)NC(=S)N1c1ccc(S(=O)(=O)O)c2cccc(S(=O)(=O)O)c12`, the growth in the test on EKVX NSCLC is 115%; in the test on SN12C renal, 103%; with UO-31 renal, 72.6%; with TK-10 renal it was 106%; in the test with ACHN renal, 99.5%; in the test on CAKI-1 renal, 115%. Moreover, the growth was 97.6% in the test with A498 renal; 94.1% with CCRF-CEM leukemia; 114% with MOLT-4 leukemia; 109% in the test with SR leukemia; 113% in the test on RPMI-8226 leukemia; 114% in the test on OVCAR-8 ovarian. Further, the growth in the test on OVCAR-5 ovarian is 105%; in the test on OVCAR-4 ovarian, 117%; in the test on SK-OV-3 ovarian, 115%; with IGROV1 ovarian it was 95.9%; with OVCAR-3 ovarian it was 99.9%; in the test on HS 578T breast, 92.8%. Further, in the test on NCI/ADR-RES ovarian, the growth is 110%.

On to `O=C1C=CC(=O)N1c1ccc(I)cc1Cl`, for which the growth with SK-MEL-2 melanoma was 114%; in the test on SN12C renal, 101%; in the test with UO-31 renal it was 94%; with ACHN renal, 104%; in the test on A498 renal, 99.1%; in the test with CCRF-CEM leukemia, 85.9%. The growth with SR leukemia is 110%; in the test with RPMI-8226 leukemia, 92.5%; with OVCAR-8 ovarian, 73.7%; with OVCAR-5 ovarian, 102%; with OVCAR-4 ovarian, 99.4%; in the test on SK-OV-3 ovarian, 109%. The growth in the test with IGROV1 ovarian was 113%; with OVCAR-3 ovarian, 118%; in the test with HS 578T breast, 109%; in the test with NCI/ADR-RES ovarian, 97.9%.

On to `O=C(Cc1ccccc1)Cc1ccccc1`, for which the growth with SK-MEL-2 melanoma is 90.1%; in the test with SN12C renal, 104%; in the test on UO-31 renal it was 98%; in the test with ACHN renal, 98.1%; with CAKI-1 renal, 97.9%; in the test on A498 renal, 101%. Besides, the growth in the test on CCRF-CEM leukemia was 98.3%; in the test with MOLT-4 leukemia it was 96.7%; in the test on SR leukemia, 104%; with RPMI-8226 leukemia, 103%; with OVCAR-8 ovarian it was 89.6%; in the test on OVCAR-5 ovarian it was 95.8%. Also, the growth is 97.2% in the test on OVCAR-4 ovarian; 99.8% in the test on SK-OV-3 ovarian; 104% in the test with IGROV1 ovarian; 106% in the test with OVCAR-3 ovarian; 106% in the test on HS 578T breast; 110% in the test on NCI/ADR-RES ovarian.
